Measured values: the supplement of paper PMC10849652
The full data set covers some 8,800 targets. This sample favours those with a hit. About 0.5% of all pairs of compound and target were hits.

What was measured:
Assay in all cases: log2 fold change, soluble protein after heating vs DMSO (PISA); higher = thermal stabilisation; K562 lysate, 10 uM; active = over 0.2 and 3.5 SD of the protein, either way, in both replicates (recomputed)
[1] = compound: C1=CC=C(C=C1)[C@H](COC2=CC3=C(C=C2)NC(=O)N3)NC(=O)C4=CC=CN(C4=O)CC5=CC(=C(C=C5)F)F
How it was run: (§1)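 K562 pellets were dounce-homogenised in PBS pH 7.4 with 1 mM MgCl2, and the crude extract at 1 mg/mL protein was treated with 10 μM compound for 30 min. Aliquots were heated for 3 min across 48°C-58°C, pooled, and brought to 0.5% NP-40 at 4°C; soluble protein was the supernatant after 21,000xg for 90 min. Soluble protein was quantified by TMTpro 16plex LC-MS/MS with channel sums equalised, and reported as log2 fold change in thermal stability against DMSO controls, with values from duplicates.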

[2] = compound: CC1=C(SC2=C1C(=N[C@H](C3=NN=C(N32)C)CC(=O)N)C4=CC=C(C=C4)Cl)C
How it was run: as §1

[3] = compound: CC1=C2C(=CC=C1)N=C(N(C2=O)C3=CC=CC=C3C)CN4C=NC5=C(N=CN=C54)N
How it was run: as §1

[4] = compound: Cc1sc2c(c1C)C(c1ccc(Cl)cc1)=N[C@@H](CC(=O)OC(C)(C)C)c1nnc(C)n1-2
How it was run: as §1

[5] = compound: c1ccc([C@@H]2C[C@H]2NC2CCNCC2)cc1
How it was run: as §1

UniProt O95336, sequence (O95336 whole entry, looked up): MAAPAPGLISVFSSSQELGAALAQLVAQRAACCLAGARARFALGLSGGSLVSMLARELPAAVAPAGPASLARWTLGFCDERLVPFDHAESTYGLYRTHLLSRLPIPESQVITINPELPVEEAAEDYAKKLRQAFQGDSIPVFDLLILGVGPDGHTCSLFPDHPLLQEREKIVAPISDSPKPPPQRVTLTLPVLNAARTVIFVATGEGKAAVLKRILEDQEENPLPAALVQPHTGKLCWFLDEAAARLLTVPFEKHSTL
UniProt Q9UBV8, sequence (Q9UBV8 whole entry, looked up): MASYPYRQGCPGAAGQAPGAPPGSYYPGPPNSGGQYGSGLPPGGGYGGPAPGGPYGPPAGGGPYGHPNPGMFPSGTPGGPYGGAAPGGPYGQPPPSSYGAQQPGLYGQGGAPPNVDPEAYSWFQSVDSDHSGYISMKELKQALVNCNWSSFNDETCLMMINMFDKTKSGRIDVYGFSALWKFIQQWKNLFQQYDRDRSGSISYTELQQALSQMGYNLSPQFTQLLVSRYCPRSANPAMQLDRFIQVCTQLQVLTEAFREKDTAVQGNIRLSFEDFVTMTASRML
UniProt Q9H7Z7, sequence (Q9H7Z7 whole entry, looked up): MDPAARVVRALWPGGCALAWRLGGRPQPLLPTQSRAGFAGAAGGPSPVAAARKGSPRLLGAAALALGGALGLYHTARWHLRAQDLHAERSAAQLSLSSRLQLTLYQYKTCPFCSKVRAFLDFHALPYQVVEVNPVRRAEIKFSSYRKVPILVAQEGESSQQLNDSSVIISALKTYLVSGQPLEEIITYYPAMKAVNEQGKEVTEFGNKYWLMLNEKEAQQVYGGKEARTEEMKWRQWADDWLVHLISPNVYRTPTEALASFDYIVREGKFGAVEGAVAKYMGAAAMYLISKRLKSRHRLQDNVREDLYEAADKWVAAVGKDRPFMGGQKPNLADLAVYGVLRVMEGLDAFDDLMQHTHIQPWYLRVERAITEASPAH
UniProt P17706, sequence (P17706 whole entry, looked up): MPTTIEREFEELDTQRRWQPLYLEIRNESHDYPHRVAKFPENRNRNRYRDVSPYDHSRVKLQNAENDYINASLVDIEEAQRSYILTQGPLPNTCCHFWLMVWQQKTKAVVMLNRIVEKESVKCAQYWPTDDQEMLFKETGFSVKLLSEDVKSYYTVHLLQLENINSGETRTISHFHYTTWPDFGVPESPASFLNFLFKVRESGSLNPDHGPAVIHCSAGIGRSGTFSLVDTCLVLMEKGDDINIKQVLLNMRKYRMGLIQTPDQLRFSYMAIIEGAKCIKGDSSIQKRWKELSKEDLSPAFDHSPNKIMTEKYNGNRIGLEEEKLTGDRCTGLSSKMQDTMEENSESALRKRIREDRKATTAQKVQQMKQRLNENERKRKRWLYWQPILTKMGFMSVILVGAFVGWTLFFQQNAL
UniProt Q8TCD6, sequence (Q8TCD6 whole entry, looked up): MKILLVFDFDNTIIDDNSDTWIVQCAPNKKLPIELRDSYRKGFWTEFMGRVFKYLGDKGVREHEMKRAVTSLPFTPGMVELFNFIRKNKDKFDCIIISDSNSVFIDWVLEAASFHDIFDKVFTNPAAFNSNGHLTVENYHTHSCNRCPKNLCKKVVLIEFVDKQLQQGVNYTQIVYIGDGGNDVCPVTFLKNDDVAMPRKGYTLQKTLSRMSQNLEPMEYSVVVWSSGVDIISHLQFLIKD
UniProt P29350, sequence (P29350 whole entry, looked up): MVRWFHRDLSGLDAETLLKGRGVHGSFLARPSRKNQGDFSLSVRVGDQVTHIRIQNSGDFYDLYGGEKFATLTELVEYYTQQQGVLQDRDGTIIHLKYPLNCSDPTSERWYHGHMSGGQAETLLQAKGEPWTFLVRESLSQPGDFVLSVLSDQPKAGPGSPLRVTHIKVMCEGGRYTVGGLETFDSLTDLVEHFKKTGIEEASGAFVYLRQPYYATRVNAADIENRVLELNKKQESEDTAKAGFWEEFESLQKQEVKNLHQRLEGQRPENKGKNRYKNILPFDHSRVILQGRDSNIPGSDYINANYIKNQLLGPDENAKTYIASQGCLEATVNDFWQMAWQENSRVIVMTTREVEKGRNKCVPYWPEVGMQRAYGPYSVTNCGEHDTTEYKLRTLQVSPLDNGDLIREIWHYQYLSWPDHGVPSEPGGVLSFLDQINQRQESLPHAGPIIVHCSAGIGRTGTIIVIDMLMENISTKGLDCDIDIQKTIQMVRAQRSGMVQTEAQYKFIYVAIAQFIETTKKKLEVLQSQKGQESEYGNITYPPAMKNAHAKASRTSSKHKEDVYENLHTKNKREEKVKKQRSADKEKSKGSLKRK
UniProt Q10713, sequence (Q10713 whole entry, looked up): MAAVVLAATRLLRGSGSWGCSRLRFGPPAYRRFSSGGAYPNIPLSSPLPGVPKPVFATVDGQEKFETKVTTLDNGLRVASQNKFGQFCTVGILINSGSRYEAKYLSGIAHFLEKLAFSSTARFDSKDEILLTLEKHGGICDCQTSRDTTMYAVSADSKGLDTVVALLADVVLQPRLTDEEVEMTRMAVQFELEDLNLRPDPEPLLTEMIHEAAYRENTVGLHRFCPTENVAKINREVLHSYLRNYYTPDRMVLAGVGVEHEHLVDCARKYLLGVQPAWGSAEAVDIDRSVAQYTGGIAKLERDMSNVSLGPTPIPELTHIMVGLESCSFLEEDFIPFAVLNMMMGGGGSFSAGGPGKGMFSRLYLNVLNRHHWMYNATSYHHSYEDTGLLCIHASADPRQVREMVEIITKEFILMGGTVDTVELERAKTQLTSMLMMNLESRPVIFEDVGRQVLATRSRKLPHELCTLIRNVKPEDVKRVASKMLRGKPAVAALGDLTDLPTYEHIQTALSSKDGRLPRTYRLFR
UniProt Q9NR22, sequence (Q9NR22 whole entry, looked up): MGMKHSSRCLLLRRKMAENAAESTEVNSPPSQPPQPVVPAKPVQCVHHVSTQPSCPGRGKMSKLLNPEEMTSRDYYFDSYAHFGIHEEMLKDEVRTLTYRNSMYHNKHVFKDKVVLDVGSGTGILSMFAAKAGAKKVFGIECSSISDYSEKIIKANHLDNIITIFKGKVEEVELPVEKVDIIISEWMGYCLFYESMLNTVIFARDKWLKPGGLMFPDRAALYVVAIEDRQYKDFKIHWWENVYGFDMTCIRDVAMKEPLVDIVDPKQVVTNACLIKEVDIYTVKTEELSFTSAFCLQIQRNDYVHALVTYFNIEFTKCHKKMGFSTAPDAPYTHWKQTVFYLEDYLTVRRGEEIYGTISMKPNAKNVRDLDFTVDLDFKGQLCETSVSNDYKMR
UniProt Q13362, sequence (Q13362 whole entry, looked up): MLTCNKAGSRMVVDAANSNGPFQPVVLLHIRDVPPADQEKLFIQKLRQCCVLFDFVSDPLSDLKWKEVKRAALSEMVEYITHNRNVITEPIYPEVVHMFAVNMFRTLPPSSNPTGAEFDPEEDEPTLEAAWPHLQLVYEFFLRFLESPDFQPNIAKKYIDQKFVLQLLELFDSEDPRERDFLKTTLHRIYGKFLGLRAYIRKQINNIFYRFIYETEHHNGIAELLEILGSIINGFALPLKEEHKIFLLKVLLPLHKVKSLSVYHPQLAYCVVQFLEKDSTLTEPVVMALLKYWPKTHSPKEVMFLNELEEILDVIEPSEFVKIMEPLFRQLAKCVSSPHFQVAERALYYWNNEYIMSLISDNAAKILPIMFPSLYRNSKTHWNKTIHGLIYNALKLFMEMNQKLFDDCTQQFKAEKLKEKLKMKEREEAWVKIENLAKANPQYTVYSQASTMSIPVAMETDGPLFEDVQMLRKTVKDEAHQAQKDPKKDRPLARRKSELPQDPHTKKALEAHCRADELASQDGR
UniProt P18031, sequence (P18031 whole entry, looked up): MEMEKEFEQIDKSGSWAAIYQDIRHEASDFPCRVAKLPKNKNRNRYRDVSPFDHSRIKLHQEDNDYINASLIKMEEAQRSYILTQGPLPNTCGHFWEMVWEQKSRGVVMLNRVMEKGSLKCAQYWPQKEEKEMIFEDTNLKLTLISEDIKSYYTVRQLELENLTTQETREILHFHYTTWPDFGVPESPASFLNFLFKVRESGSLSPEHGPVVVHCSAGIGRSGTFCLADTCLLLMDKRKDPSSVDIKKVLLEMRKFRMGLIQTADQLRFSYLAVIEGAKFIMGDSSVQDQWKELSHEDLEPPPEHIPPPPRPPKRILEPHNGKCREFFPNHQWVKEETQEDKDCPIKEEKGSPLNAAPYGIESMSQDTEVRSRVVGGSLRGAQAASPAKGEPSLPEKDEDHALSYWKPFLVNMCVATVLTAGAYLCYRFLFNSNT
UniProt Q15366, sequence (Q15366 whole entry, looked up): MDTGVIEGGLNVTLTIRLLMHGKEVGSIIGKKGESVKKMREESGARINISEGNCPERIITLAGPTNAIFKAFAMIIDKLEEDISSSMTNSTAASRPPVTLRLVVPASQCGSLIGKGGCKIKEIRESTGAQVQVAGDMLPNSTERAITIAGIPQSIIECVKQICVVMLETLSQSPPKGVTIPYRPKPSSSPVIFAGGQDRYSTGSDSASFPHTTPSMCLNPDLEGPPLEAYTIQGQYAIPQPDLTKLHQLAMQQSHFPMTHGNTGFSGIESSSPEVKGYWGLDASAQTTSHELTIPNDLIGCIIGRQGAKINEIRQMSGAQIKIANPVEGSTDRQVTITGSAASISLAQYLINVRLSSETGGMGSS
UniProt P67775, sequence (P67775 whole entry, looked up): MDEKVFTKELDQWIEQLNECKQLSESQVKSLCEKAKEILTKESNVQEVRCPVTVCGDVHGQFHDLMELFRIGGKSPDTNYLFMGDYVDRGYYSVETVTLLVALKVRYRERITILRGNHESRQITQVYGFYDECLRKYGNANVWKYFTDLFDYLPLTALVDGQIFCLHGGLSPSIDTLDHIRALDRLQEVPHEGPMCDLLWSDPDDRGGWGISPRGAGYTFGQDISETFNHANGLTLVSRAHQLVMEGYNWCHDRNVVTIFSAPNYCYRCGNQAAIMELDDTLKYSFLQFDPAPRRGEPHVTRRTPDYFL
UniProt P06454, sequence (P06454 whole entry, looked up): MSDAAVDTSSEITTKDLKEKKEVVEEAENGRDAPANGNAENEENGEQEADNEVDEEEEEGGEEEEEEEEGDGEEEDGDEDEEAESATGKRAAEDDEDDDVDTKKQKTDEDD

Target | log2 fold change [1] | log2 fold change [2] | log2 fold change [3] | log2 fold change [4] | log2 fold change [5]
PIP4K2A (UniProt P48426) | -0.093 (inactive) | -0.053 (inactive) | -0.041 (inactive) | -0.05 (inactive) | -0.106 (inactive)
PRKACA (UniProt P17612) | 0.029 (inactive) | 0.019 (inactive) | 0.008 (inactive) | -0.013 (inactive) | -0.245 (inactive)
PDCD6IP (UniProt Q8WUM4) | -0.077 (inactive) | 0.086 (inactive) | 0.037 (inactive) | 0.043 (inactive) | 0.085 (inactive)
PHOSPHO2 (UniProt Q8TCD6) | -0.029 (inactive) | 0.02 (inactive) | 0.046 (inactive) | -0.053 (inactive) | 0.061 (inactive)
PCBP2 (UniProt H3BRU6) | 0.166 (inactive) | -0.15 (inactive) | -0.208 (inactive) | 0.104 (inactive) | -0.11 (inactive)
PDCD4 (UniProt Q53EL6) | -0.026 (inactive) | 0.005 (inactive) | -0.007 (inactive) | 0.002 (inactive) | 0.001 (inactive)
PFKFB2 (UniProt O60825) | 0.016 (inactive) | 0.001 (inactive) | 0.03 (inactive) | -0.001 (inactive) | -0.008 (inactive)
PTK2B (UniProt Q14289) | -0.056 (inactive) | -0.012 (inactive) | -0.036 (inactive) | -0.009 (inactive) | -0.034 (inactive)
PYCR2 (UniProt Q96C36) | 0.007 (inactive) | 0.036 (inactive) | 0.013 (inactive) | 0.004 (inactive) | -0.054 (inactive)
PPIE (UniProt Q9UNP9) | 0.033 (inactive) | -0.023 (inactive) | 0.026 (inactive) | -0.04 (inactive) | -0.144 (inactive)
PLIN2 (UniProt Q99541) | -0.138 (inactive) | 0.015 (inactive) | 0.021 (inactive) | -0.018 (inactive) | 0.014 (inactive)
PTPN1 (UniProt P18031) | -0.006 (inactive) | 0.008 (inactive) | 0.01 (inactive) | -0.026 (inactive) | 0.005 (inactive)
PPOX (UniProt P50336) | 0.579 (active) | 0.012 (inactive) | -0.009 (inactive) | -0.02 (inactive) | -0.023 (inactive)
PIP4K2C (UniProt Q8TBX8) | -0.12 (inactive) | -0.062 (inactive) | -0.113 (inactive) | -0.023 (inactive) | -0.011 (inactive)
PPP2R5C isoform 4 (UniProt Q13362) | -0.057 (inactive) | 0.003 (inactive) | 0.021 (inactive) | -0.103 (inactive) | 0.021 (inactive)
PTMA (UniProt P06454) | 0.015 (inactive) | 0.018 (inactive) | 0.01 (inactive) | -0.004 (inactive) | 0.241 (inactive)
PTK2 (UniProt Q05397) | 0.006 (inactive) | -0.027 (inactive) | -0.003 (inactive) | 0.023 (inactive) | -0.131 (inactive)
PTPN6 isoform 4 (UniProt P29350) | 0.12 (inactive) | 0.029 (inactive) | 0.063 (inactive) | 0.047 (inactive) | 0.133 (inactive)
PCBP2 isoform 3 (UniProt Q15366) | -0.011 (inactive) | 0.017 (inactive) | -0.041 (inactive) | 0.061 (inactive) | 0.05 (inactive)
PRPF38A (UniProt Q8NAV1) | 0.034 (inactive) | -0.055 (inactive) | -0.08 (inactive) | -0.024 (inactive) | -0.133 (inactive)
PMS2 (UniProt P54278) | -0.021 (inactive) | 0.005 (inactive) | 0.024 (inactive) | -0.031 (inactive) | 0.039 (inactive)
PIM1 isoform 2 (UniProt P11309) | -0.115 (inactive) | -0.046 (inactive) | -0.127 (inactive) | -0.025 (inactive) | -0.191 (inactive)
PPP2CA (UniProt P67775) | -0.108 (inactive) | 0.037 (inactive) | 0.037 (inactive) | 0.092 (inactive) | -0.092 (inactive)
PELO (UniProt Q9BRX2) | -0.014 (inactive) | 0.05 (inactive) | 0.034 (inactive) | 0.087 (inactive) | 0.27 (inactive)
PGLS (UniProt O95336) | -0.063 (inactive) | -0.06 (inactive) | 0.094 (inactive) | -0.04 (inactive) | 0.095 (inactive)
PRKCA (UniProt P17252) | 0.01 (inactive) | -0.012 (inactive) | -0.061 (inactive) | 0.021 (inactive) | 0.089 (inactive)
PPP3CA isoform 2 (UniProt Q08209) | -0.026 (inactive) | -0.115 (inactive) | -0.017 (inactive) | 0.004 (inactive) | 0.043 (inactive)

Target | log2 fold change [1] | log2 fold change [2] | log2 fold change [3] | log2 fold change [4] | log2 fold change [5]
PRPF6 (UniProt O94906) | -0.006 (inactive) | 0.015 (inactive) | -0.012 (inactive) | -0.01 (inactive) | 0.04 (inactive)
PWP2 (UniProt Q15269) | -0.004 (inactive) | -0.042 (inactive) | -0.013 (inactive) | -0.048 (inactive) | 0.061 (inactive)
PTGR2 (UniProt Q8N8N7) | 0.009 (inactive) | 0.039 (inactive) | -0.003 (inactive) | -0.048 (inactive) | -0.004 (inactive)
PPIL2 (UniProt Q13356) | 0.036 (inactive) | 0.005 (inactive) | 0.029 (inactive) | 0.082 (inactive) | 0.011 (inactive)
PFKFB3 isoform 4 (UniProt Q16875) | -0.04 (inactive) | 0.047 (inactive) | 0.057 (inactive) | 0.018 (inactive) | 0.041 (inactive)
PRMT8 (UniProt Q9NR22) | -0.016 (inactive) | 0.031 (inactive) | 0.01 (inactive) | -0.041 (inactive) | -0.147 (inactive)
PEF1 (UniProt Q9UBV8) | 0.016 (inactive) | -0.039 (inactive) | 0.055 (inactive) | 0.048 (inactive) | -0.031 (inactive)
PCBD2 (UniProt Q9H0N5) | -0.019 (inactive) | 0.048 (inactive) | 0.002 (inactive) | -0.011 (inactive) | -0.172 (inactive)
PDXDC1 (UniProt Q6P996) | 0.025 (inactive) | 0.022 (inactive) | 0.01 (inactive) | 0.02 (inactive) | 0.014 (inactive)
PSMB9 (UniProt P28065) | 0.074 (inactive) | 0.159 (inactive) | 0.111 (inactive) | -0.095 (inactive) | -0.013 (inactive)
PTGES2 (UniProt Q9H7Z7) | 0.166 (inactive) | -0.119 (inactive) | -0.101 (inactive) | -0.006 (inactive) | 0.014 (inactive)
PMPCA (UniProt Q10713) | 0.019 (inactive) | 0.031 (inactive) | 0.028 (inactive) | -0.013 (inactive) | -0.012 (inactive)
PIP4P2 (UniProt Q8N4L2) | 0.03 (inactive) | -0.068 (inactive) | -0.012 (inactive) | 0.012 (inactive) | -0.106 (inactive)
PRMT7 (UniProt Q9NVM4) | -0.002 (inactive) | -0.029 (inactive) | 0.009 (inactive) | -0.039 (inactive) | 0.014 (inactive)
PPIL3 (UniProt Q9H2H8) | 0.067 (inactive) | -0.012 (inactive) | 0.035 (inactive) | 0.028 (inactive) | -0.237 (active)
POLD1 (UniProt P28340) | 0.026 (inactive) | 0.003 (inactive) | 0.011 (inactive) | 0.03 (inactive) | 0.042 (inactive)
POLR2G (UniProt P62487) | 0.018 (inactive) | 0.021 (inactive) | -0.003 (inactive) | 0.007 (inactive) | -0.108 (inactive)
PGRMC1 (UniProt O00264) | 0.073 (inactive) | -0.038 (inactive) | 0.008 (inactive) | -0.031 (inactive) | -0.039 (inactive)
PICALM (UniProt Q13492) | -0.014 (inactive) | 0.027 (inactive) | 0.016 (inactive) | 0.005 (inactive) | 0.007 (inactive)
PI4KA (UniProt P42356) | -0.08 (inactive) | -0.012 (inactive) | 0.057 (inactive) | -0.019 (inactive) | -0.018 (inactive)
PRIM1 (UniProt P49642) | 0.009 (inactive) | -0.051 (inactive) | -0.018 (inactive) | -0.006 (inactive) | 0.047 (inactive)
PPM1H (UniProt Q9ULR3) | 0.011 (inactive) | -0.023 (inactive) | -0.008 (inactive) | 0.062 (inactive) | 0.05 (inactive)
PTPN2 (UniProt P17706) | -0.031 (inactive) | 0.017 (inactive) | 0.023 (inactive) | 0.007 (inactive) | 0.012 (inactive)
PPCDC (UniProt Q96CD2) | -0.02 (inactive) | 0.034 (inactive) | -0.054 (inactive) | -0.074 (inactive) | -0.191 (inactive)
PRKCSH (UniProt K7ELL7) | 0.045 (inactive) | -0.027 (inactive) | -0.157 (inactive) | -0.112 (inactive) | -0.048 (inactive)
PIK3R2 (UniProt O00459) | 0.002 (inactive) | -0.058 (inactive) | 0.272 (inactive) | 0.024 (inactive) | -0.007 (inactive)
